# The supplement of paper PMC9135407
# Values joined by “and” are separate entries in the source; they are usually repeats but may differ in a detail not shown here. Equal values may be shown once. Where a name gives a salt, the structure may show the parent alone. Screen size: about 5,800 compounds; about 620 (11%) showed activity. The entries come from a sample that favours actives as a whole. Unmarked numbers belong to inactive results.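 The calls were made as follows: active = score above a cut-off or among the top three wells of a plate; in these data no inactive exceeds 0.85.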
# System: primary human hepatic stellate cells (donor 1)
# Assay: scaled lipid accumulation score (0 = DMSO-like, 1 = nortriptyline-like); higher = stronger HSC inactivation (lipid re-accumulation), active = hit call of the paper
# Settings: 48 h
# [1] = library stock concentration: 3.33 mM
# [2] = library stock concentration: 10 mM
# [3] = library stock concentration: 1 mM
# [4] = library stock concentration: 400 uM
# [5] = library stock concentration: 2 mM
# [6] = library stock concentration: 80 uM
smiles,measurement,setting,value
OCC(O)CCO/N=C1\C(c2c(O)[nH]c3ccccc23)=Nc2ccccc21 (configuration not stated) [Indirubin Derivative E804],scaled lipid accumulation score,[1],≤ 0
Cl.Fc1ccc([C@@H]2CCNC[C@H]2COc2ccc3c(c2)OCO3)cc1 [Paroxetine HCl],scaled lipid accumulation score,[1],0.491 (active)
Cl.Fc1ccc([C@@H]2CCNC[C@H]2COc2ccc3c(c2)OCO3)cc1 [Paroxetine Hydrochloride],scaled lipid accumulation score,,1.22 (active)
c1ccc(N2CCN(CCCOc3ccc4c(c3)OCO4)CC2)cc1 [BP 554 maleate],scaled lipid accumulation score,[2],≤ 0
Fc1ccc([C@@H]2CCNC[C@H]2COc2ccc3c(c2)OCO3)cc1 [Paroxetine],scaled lipid accumulation score,[2],0.634
Fc1ccc([C@@H]2CCNC[C@H]2COc2ccc3c(c2)OCO3)cc1 [Paroxetine HCl] [listing 1 of 2 here],scaled lipid accumulation score,[2],0.355
Fc1ccc([C@@H]2CCNC[C@H]2COc2ccc3c(c2)OCO3)cc1 [Paroxetine hydrochloride],scaled lipid accumulation score,[2],0.808
Fc1ccc([C@@H]2CCNC[C@H]2COc2ccc3c(c2)OCO3)cc1 [Paroxetine hydrochloride hemihydrate (MW = 374.83)],scaled lipid accumulation score,[2],0.836
Fc1ccc([C@@H]2CCNC[C@H]2COc2ccc3c(c2)OCO3)cc1 [Paroxetine HCl] [listing 2 of 2 here],scaled lipid accumulation score,library stock concentration: 6.1 mM,1.01 (active)
COc1cc(F)c(C(C)C)cc1-c1ccc(C(F)(F)F)cc1CN1C(=O)O[C@H](c2cc(C(F)(F)F)cc(C(F)(F)F)c2)[C@@H]1C [Anacetrapib (MK-0859)],scaled lipid accumulation score,[1],≤ 0
same,scaled lipid accumulation score,[2],≤ 0
C=C1C[C@@H](O)[C@H](/C=C/[C@@H](O)CCCCC)[C@H]1C/C=C\CCCC(=O)O [9-deoxy-9-methylene Prostaglandin E2],scaled lipid accumulation score,[3],0.01
Cc1cc(C)cc(NC(=O)Cc2ccc(OC(C)(C)C(=O)O)cc2)c1 [Efaproxiral Sodium],scaled lipid accumulation score,[1],≤ 0
same,scaled lipid accumulation score,[2],≤ -0.001
O=C1Cc2c([nH]c3ccc([N+](=O)[O-])cc23)-c2ccccc2N1 [Alsterpaullone],scaled lipid accumulation score,[1],≤ 0
COc1ccc(/C=C/C(=O)Nc2c(O)cccc2C(=O)O)cc1OC,scaled lipid accumulation score,[3],≤ 0
O=C(c1ccccc1)c1ccc2n1CCC2C(=O)O (configuration not stated) [Ketorolac (tromethamine salt)],scaled lipid accumulation score,[3],≤ 0
O=C(c1ccccc1)c1ccc2n1CCC2C(=O)O (configuration not stated) [Ketorolac tromethamine],scaled lipid accumulation score,,≤ 0
same,scaled lipid accumulation score,library stock concentration: 5.3 mM,≤ 0
same,scaled lipid accumulation score,[2],0.024
O=C(c1ccccc1)c1ccc2n1CCC2C(=O)O (configuration not stated),scaled lipid accumulation score,[2],≤ 0
O=C(c1ccccc1)c1ccc2n1CCC2C(=O)O (configuration not stated) [Ketorolac tris salt],scaled lipid accumulation score,[2],≤ -0.055
O=C(c1ccccc1)c1ccc2n1CCC2C(=O)O (configuration not stated) [Ketorolac],scaled lipid accumulation score,[1],≤ 0
same,scaled lipid accumulation score,[2],≤ 0
O=C(c1cccnc1)N1CCOCC1,scaled lipid accumulation score,[2],0.163
COC(=O)[C@]12CCC(C)(C)C[C@H]1[C@H]1C(=O)C=C3[C@@]4(C)C=C(C#N)C(=O)C(C)(C)[C@@H]4CC[C@@]3(C)[C@]1(C)CC2 [Bardoxolone Methyl],scaled lipid accumulation score,[1],0.195
same,scaled lipid accumulation score,[2],0.183
CC(C)OC(=O)CCC/C=C\C[C@@H]1[C@@H](/C=C/[C@@H](O)COc2cccc(C(F)(F)F)c2)[C@H](O)C[C@@H]1O,scaled lipid accumulation score,[2],≤ 0
O=C(/C=C\n1cnc(-c2cc(C(F)(F)F)cc(C(F)(F)F)c2)n1)NNc1cnccn1,scaled lipid accumulation score,[1],≤ -0.009
same,scaled lipid accumulation score,[2],0.384
CC1(C)S[C@@H]2[C@H](NC(=O)[C@H](NC(=O)N3CCN(S(C)(=O)=O)C3=O)c3ccccc3)C(=O)N2[C@H]1C(=O)O [Mezlocillin Sodium],scaled lipid accumulation score,[1],≤ 0
same,scaled lipid accumulation score,[2],0.043
C[C@@H](CN1CCC(n2c(=O)[nH]c3cc(Cl)ccc32)CC1)NC(=O)c1ccc2ccccc2c1,scaled lipid accumulation score,[3],0.02
C[C@@H](CN1CCC(n2c(=O)[nH]c3cc(Cl)ccc32)CC1)NC(=O)c1ccc2ccccc2c1.Cl,scaled lipid accumulation score,[2],1.12 (active)
O=C(NCCN1CCC(n2c(=O)[nH]c3cc(Cl)ccc32)CC1)c1ccc(F)cc1 [Halopemide],scaled lipid accumulation score,[3],≤ 0
"Brc1ccc(C2CN3CCSC3=N2)cc1 (single isomer, unassigned; (-)) [(-)-p-Bromotetramisole Oxalate]",scaled lipid accumulation score,[1],≤ -0.009
same,scaled lipid accumulation score,[2],0.192
C=CCNC(=O)c1cc([N+](=O)[O-])cc2c(=O)[nH]c(Nc3ccc(Cl)c(Cl)c3)nc12,scaled lipid accumulation score,[2],0.02
Cc1nc(-c2ccccc2)c(-c2ccncc2)o1,scaled lipid accumulation score,[1],≤ 0
CO[C@@H](C(=O)N1Cc2[nH]nc(NC(=O)c3ccc(N4CCN(C)CC4)cc3)c2C1)c1ccccc1 [listing 1 of 2 here],scaled lipid accumulation score,[2],0.915 (active)
CO[C@@H](C(=O)N1Cc2[nH]nc(NC(=O)c3ccc(N4CCN(C)CC4)cc3)c2C1)c1ccccc1 [listing 2 of 2 here],scaled lipid accumulation score,[4],≤ -0.005
same,scaled lipid accumulation score,[5],≤ -0.005
same,scaled lipid accumulation score,[1],0.533
same,scaled lipid accumulation score,[2],0.779
CCc1cccc(CC)c1NC(=O)N1Cc2[nH]nc(NC(=O)c3ccc(N4CCN(C)CC4)cc3)c2C1,scaled lipid accumulation score,[1],0.21
same,scaled lipid accumulation score,[2],0.34
O=C1c2c(O)cc(O)cc2O[C@H](c2ccc(O)c(O)c2)[C@H]1O,scaled lipid accumulation score,[2],≤ 0
OCc1ccccc1O [Salicyl alcohol],scaled lipid accumulation score,[2],≤ 0
same,scaled lipid accumulation score,library stock concentration: 16.1 mM,≤ 0
COc1ccc(S(=O)(=O)N(C(C)=O)c2ccccc2/C=C/c2cc[n+]([O-])cc2)cc1,scaled lipid accumulation score,[6],≤ -0.016
same,scaled lipid accumulation score,[4],≤ -0.016
same,scaled lipid accumulation score,[5],≤ -0.016
same,scaled lipid accumulation score,[1],≤ 0
same,scaled lipid accumulation score,[2],≤ 0 and 0.15
COc1ccc(S(=O)(=O)N(CCO)c2ccccc2CN(C)CC=Cc2ccc(Cl)cc2)cc1.O=P(=O)OO.[H] [KN-93 Phosphate],scaled lipid accumulation score,[2],1.07 (active)
COc1ccc(S(=O)(=O)N(CCO)c2ccccc2CN(C)C/C=C/c2ccc(Cl)cc2)cc1 [KN-93 Phosphate],scaled lipid accumulation score,[1],0.441
CCCCCCCC/C=C\CCCCCCCC(=O)N[C@@H](CO)C(=O)O [N-Oleoyl-L-Serine],scaled lipid accumulation score,[3],≤ 0
CCCC1([C@H](O)C/C=C/[C@H]2[C@H](O)CC(=O)[C@@H]2CCCCCCC(=O)OC)CCC1 [Butaprost],scaled lipid accumulation score,[3],≤ 0
CC/C=C\C/C=C\C/C=C\C/C=C\C/C=C\CCCCCC(=O)O [Docosapentaenoic acid],scaled lipid accumulation score,[3],≤ -0.021
CC/C=C\C/C=C\C/C=C\C/C=C\C/C=C\CCCCCC(=O)O [Docosapentaenoic Acid],scaled lipid accumulation score,[3],≤ 0
COc1cc2nccc(Oc3ccc(NC(=O)Nc4cc(C)on4)c(Cl)c3)c2cc1OC [Tivozanib (AV-951)],scaled lipid accumulation score,[1],0.068
same,scaled lipid accumulation score,[2],0.098
COc1cc2nccc(Oc3ccc(NC(=O)Nc4ccc(F)cc4F)c(F)c3)c2cc1OC [listing 1 of 3 here],scaled lipid accumulation score,[1],0.473
"COc1cc2nccc(Oc3ccc(NC(=O)Nc4cc(C)on4)c(Cl)c3)c2cc1OC [AV951 (KRN951, Tivozanib) (2 mM)]",scaled lipid accumulation score,[5],≤ -0.005
COc1cc2nccc(Oc3ccc(NC(=O)Nc4ccc(F)cc4F)c(F)c3)c2cc1OC [listing 2 of 3 here],scaled lipid accumulation score,[2],1.22 (active)
COc1cc2nccc(Oc3ccc(NC(=O)Nc4cc(C)on4)c(Cl)c3)c2cc1OC,scaled lipid accumulation score,[6],0.016
same,scaled lipid accumulation score,[4],≤ 0
same,scaled lipid accumulation score,[5],0.009
same,scaled lipid accumulation score,[2],0.246
COc1cc2nccc(Oc3ccc(NC(=O)NC4CC4)c(Cl)c3)c2cc1C(N)=O [Lenvatinib (E7080)],scaled lipid accumulation score,[1],0.055
same,scaled lipid accumulation score,[2],≤ 0
COc1cc2nccc(Oc3ccc(NC(=O)Nc4cc(C)on4)c(Cl)c3)c2cc1OC [VEGFR Tyrosine Kinase Inhibitor IV],scaled lipid accumulation score,[1],≤ 0
"COc1cc2nccc(Oc3ccc(NC(=O)Nc4cc(C)on4)c(Cl)c3)c2cc1OC [AV951 (KRN951, Tivozanib) (0.4 mM)]",scaled lipid accumulation score,[4],≤ -0.005
COc1cc2nccc(Oc3ccc(NC(=O)NC4CC4)c(Cl)c3)c2cc1C(N)=O,scaled lipid accumulation score,[4],0.067
same,scaled lipid accumulation score,[5],≤ -0.005
same,scaled lipid accumulation score,[2],≤ -0.005
"COc1cc2nccc(Oc3ccc(NC(=O)Nc4cc(C)on4)c(Cl)c3)c2cc1OC [AV951 (KRN951, Tivozanib) (10 mM)]",scaled lipid accumulation score,[2],0.775
COc1cc2nccc(Oc3ccc(NC(=O)Nc4ccc(F)cc4F)c(F)c3)c2cc1OC [listing 3 of 3 here],scaled lipid accumulation score,[2],1.05 (active)
COc1cc(Oc2ccnc3cc(OC)c(OC)cc23)ccc1NC(=O)NC(C)c1nccs1 (configuration not stated),scaled lipid accumulation score,[6],≤ -0.016
same,scaled lipid accumulation score,[4],≤ -0.016 and ≤ -0.005
same,scaled lipid accumulation score,[5],≤ -0.016 and ≤ -0.005
same,scaled lipid accumulation score,[2],0.713 and 0.552
CC(=O)N(O)[C@@H]1c2cc(C#N)ccc2OC(C)(C)[C@H]1O,scaled lipid accumulation score,[2],≤ 0
O=C(O)CCC/C=C\C[C@@H]1[C@@H](/C=C/C(F)(F)COc2ccccc2)[C@H](O)C[C@@H]1O [Tafluprost (free acid)],scaled lipid accumulation score,[3],0.007
CCCCC[C@H](O)/C=C/[C@@H]1[C@@H](C/C=C\CCCCN(C)C)[C@@H](O)C[C@H]1O [Prostaglandin F2.alpha. dimethyl amine],scaled lipid accumulation score,[3],≤ 0
CCCCCCCCCCCCCCCCCCOCC(COP(=O)([O-])OCC[N+](C)(C)C)OC (configuration not stated),scaled lipid accumulation score,[2],≤ -0.024
O=C(O)CCC/C=C\C[C@@H]1[C@@H](/C=C/C(=O)CCc2ccccc2)[C@H](O)C[C@@H]1O [15-keto-17-phenyl trinor Prostaglandin F2.alpha.],scaled lipid accumulation score,[3],≤ 0
